Experimental findings from the supplement of paper PMC6555819 are described below.

Assay in all cases: PBM binding z-score (relative to random genomic background probes); higher = stronger binding; sequences stand for … in GC…GCGATTGACAGCGTAGAATGAAGG
For test [1], the system named is FXR:RXRa (NR concentration 270 nM, RXRa partner concentration 90 nM). Summed up: (§1)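 For binding z-scores, the reference was random background probes on custom Agilent 4×180K protein-binding microarrays. These arrays were incubated 1 h with ligand-free nuclear receptor dimers in PBS pH 7.4, 2% milk, 0.02% Triton X-100, 1 mM DTT, 0.2 mg/mL BSA and 0.4 mg/ml salmon testes DNA. Fluorescence was scanned after antibody detection of each partner (one per run) and regression-normalized.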

Test [2] relates to LXRa:RXRa (NR concentration 270 nM, RXRa partner concentration 90 nM). Summed up:
as §1

The test system of test [3] is LXRa homodimer (NR concentration 270 nM). The procedure, abridged: as §1
The test system of test [4] is LXRb:RXRa (NR concentration 270 nM, RXRa partner concentration 90 nM). Summed up:
as §1

The subject of test [5] is LXRb homodimer (NR concentration 270 nM). Summed up: as §1
Test [6] concerns PPARa:RXRa (NR concentration 270 nM, RXRa partner concentration 90 nM). Summed up:
as §1

Test [7] has as its system PPARg:RXRa (NR concentration 180 nM, RXRa partner concentration 90 nM). The procedure, abridged: as §1
Test [8] concerns PPARg:RXRa 270nM:90nM, anti-RXR (NR concentration 270 nM, RXRa partner concentration 90 nM). The procedure, abridged: as §1
The subject of test [9] is PPARg:RXRa 30nM:10nM, anti-RXR (NR concentration 30 nM, RXRa partner concentration 10 nM). Summed up: as §1
The test system of test [10] is PPARg:RXRa 90nM:30nM, anti-RXR (NR concentration 90 nM, RXRa partner concentration 30 nM). Summed up:
as §1

For the sequence CAAACTAGGTCACAGAAGTCAAAGTCCGTGCGTA, the PBM binding z-score in test [1] turned out to be 4.23; in [2] it was 3.17; in test [3], 0.883; in test [4], 2.77; in test [5], 0.529; in test [6], 5.49. Moreover, the PBM binding z-score was found to be 8.96 in test [7], 7.26 in test [8], 5.36 in [9] and 6.93 in test [10].
As to CCTGACGGGTCAAGGTTATAGCACGGGTGGTACG, the PBM binding z-score in test [1] was 4.36; in test [2], 2.88; in [3], 0.0717; in test [4], 2.21; in [5], -0.369; in test [6] it was 4. Further, the PBM binding z-score in test [7] was 2.54; in [8] it was 2.92; in test [9] it was 0.472; in [10], 1.61.
Turning to GGAATGAGGGCAAGTTGATAGCAGAGTTTGATGG, the PBM binding z-score in test [1] is 1.28; in test [2], 0.752; in [3] it was -0.149; in [4], 0.54; in test [5] it was 0.0849; in test [6] it was 2.08. Moreover, the PBM binding z-score in test [7] worked out at 1.6; in test [8] it was 1.56; in [9], 0.431; in test [10], 0.993.
Turning to CGAACTTGGTCATCCAGGACAGTGAATACATTGA, the PBM binding z-score in [1] is 0.205; in test [2], -0.0973; in [3], -0.0371; in test [4], -0.13; in test [5] it was -0.606; in test [6], 0.208. The PBM binding z-score is 0.624 in test [7], -0.0338 in test [8], 0.133 in test [9] and -0.228 in test [10].
Consider CAAACTAGGTCACTGAGGTCAAAGTCCGTGCGTA, for which the PBM binding z-score in [1] was found to be 6.44; in [2], 5.9; in [3], 5.56; in test [4] it was 5.66; in test [5] it was 1.56; in test [6], 6.2. Besides, the PBM binding z-score in [7] was found to be 9.39; in test [8], 7.91; in test [9], 5.72; in test [10], 7.61.
For the sequence CCTCACGGGTCACTCCAGGTTATAGCATCGGAGT, the PBM binding z-score in test [1] turned out to be 4.64; in [2], 7.34; in test [3], 1.76; in test [4] it was 5.28; in test [5], 0.129; in test [6], 4.16. Further, the PBM binding z-score in [7] was 2.19; in test [8], 2.85; in [9], 0.902; in test [10] it was 1.92.
CCTAGTTGATCAAGGTCACACACGCTATAGGTAC: the PBM binding z-score in [1] was determined as 4.38; in test [2] it was 4.15; in test [3], 2.75; in test [4], 4.06; in test [5], 1.42; in [6], 4.36. Moreover, the PBM binding z-score in [7] is 2.96; in test [8], 3.19; in test [9], 1.28; in test [10], 2.24.
On to CAAATTAGGTCAAAGGTCAAAGTCGAGCCAACCA, for which the PBM binding z-score worked out at 8.64 in [1]; 7.33 in test [2]; 6.11 in [3]; 7.29 in test [4]; 3.55 in [5]; 7.52 in [6]. Moreover, the PBM binding z-score in test [7] amounted to 14; in test [8], 11.2; in [9] it was 13.6; in test [10], 13.7.
Consider TAGCCTAGGGCATGGGCCAGTATACCACGCGAAC, for which the PBM binding z-score in test [1] was -0.362; in test [2] it was -0.149; in test [3], -0.378; in test [4] it was -0.666; in [5] it was -1.19; in test [6], -0.188. In addition, the PBM binding z-score in test [7] was 0.658; in test [8], 0.665; in test [9], -0.115; in test [10], 0.0783.
Consider CGTACAGGGTCAGCTAGGCCAGAGTAGGGACGGC, for which the PBM binding z-score was 5.16 in test [1]; 2.66 in test [2]; -0.281 in test [3]; 1.94 in test [4]; -0.514 in test [5]; 4.22 in test [6]. Besides, the PBM binding z-score in test [7] is 3.14; in test [8], 3.3; in test [9] it was 0.448; in [10], 1.84.
Take GGAACGTGGGCATTCGAGTTGATAGCATGGCGAT: the PBM binding z-score in test [1] is -0.541; in [2] it was -0.612; in test [3] it was -0.683; in test [4], -1.02; in [5], -1.01; in [6], -1.09. In addition, the PBM binding z-score in test [7] is 0.22; in [8] it was -0.631; in test [9], -0.7; in [10], -0.858.
In the case of CCTTACGGGTCACTGACAAGTTATAGCATTTGGA, the PBM binding z-score in test [1] amounted to 5.46; in test [2], 3.31; in [3] it was 0.0997; in test [4], 3.2; in test [5], 0.134; in test [6], 4.9. For the same sequence, the PBM binding z-score in test [7] stood at 4.26; in [8] it was 4.4; in [9], 1.41; in test [10], 3.45.
